Screening results deposited in PubChem by National Center for Advancing Translational Sciences (NCATS).
IP6K1 inh = inhibitors of human IP6K1. Q92551. IP6K1 kinase, ADP-Glo luminescence, 2 h; stronger effect = lower value. activity change, % (series mostly up to about 58 µM). actives 0.81% (n = 140,000). AID 1645851; in the data active means activity change below about -25%; further: on the % scale 0 is the no-effect control and ±100 the full control effect
Target sequence (Q92551 whole entry, looked up): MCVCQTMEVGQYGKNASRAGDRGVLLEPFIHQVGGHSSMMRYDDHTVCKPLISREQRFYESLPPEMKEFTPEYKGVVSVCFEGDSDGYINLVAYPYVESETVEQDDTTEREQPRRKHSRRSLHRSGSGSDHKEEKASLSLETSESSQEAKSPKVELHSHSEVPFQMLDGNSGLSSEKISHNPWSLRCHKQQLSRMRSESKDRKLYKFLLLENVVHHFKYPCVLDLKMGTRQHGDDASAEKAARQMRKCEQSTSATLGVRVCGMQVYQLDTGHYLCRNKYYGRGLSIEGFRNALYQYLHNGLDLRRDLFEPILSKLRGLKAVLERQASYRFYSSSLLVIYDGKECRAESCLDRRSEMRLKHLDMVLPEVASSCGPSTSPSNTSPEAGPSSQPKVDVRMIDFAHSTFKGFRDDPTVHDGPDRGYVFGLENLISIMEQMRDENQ
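ADP-Glo luminescence measures ADP made by human IP6K1 during a 2 h RT reaction with ATP/IP6 (mix at 1.3 mM/130 uM); top library doses 57.5 and 19.1 uM final.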
SNCA expr inhib = inhibitors of alpha-synuclein (SNCA) gene expression; Potency, µM (top dose mostly 57.2 µM), inactives show at the top dose activity change, negative = inhibition, usual class: inhibitors; AID 1671194; HEK-293 SNCA-luciferase knock-in, luminescence, 24 h; actives 0.17% (n = 140,000);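 further: potency means the concentration at half of the fitted maximal effect; plate controls were DMSO cells for no effect and cell-free wells for full effect; nearly all actives have a fitted effect of over 45% in size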
KDM5B inh = blocks human KDM5B histone demethylase activity; Q9UGL1; KDM5B demethylase, FDH-coupled NADH fluorescence (FDH is formaldehyde dehydrogenase); Potency, µM (doses to about 57.7 µM), most hits filed as inhibitors; actives 2.6% (n = 220,000); further: potency means the concentration at half of the fitted maximal effect; 0% is about no effect; nearly all actives have a fitted effect of over 70% in size
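Coupled FDH/NAD⁺ fluorescence readout. KDM5BΔAP 200 nM final; compound titration, 10 min RT preincubation; substrate mix 12.5 µM H3K4me3, 25 µM 2-OG, 50 µM Fe(II), 100 µM ascorbate, 0.25 mM NAD⁺, 0.25 U/mL FDH; ΔRFU over 30 min.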
HEK293 viab = reduces viability of HEK-293 SNCA reporter cells; actives 0.12% (n = 150,000); Potency, µM (titrated, usually from 57.1 µM), for the others: top-dose activity change, negative = cytotoxicity, most hits filed as cytotoxic; HEK-293-SNCA-luc viability, GF-AFC fluorescence, 24 h;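 further: potency means the concentration at half of the fitted maximal effect; 0% = DMSO-treated cells and -100% = medium-only wells without cells; nearly all actives have a fitted effect of over 30% in size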
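Cytotoxicity counterscreen: after 24 h compound treatment of genome-edited SNCA-luciferase HEK-293 cells, live-cell protease substrate GF-AFC read by fluorescence after 30 min; activity scaled between DMSO (0%) and medium-only (-100%), curves Hill-fitted.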
The depositor's hits bear a star; i = inactive; ? = inconclusive; . = no result given; ! = not confirmed by another sample; [ ] = dose if it differs, or a comment. An excerpt weighted towards active compounds, which were near 3% of everything screened. Unless noted, the call rests on the fitted dose curve; in most records, active means well fitted curve in the direction sought with a large enough effect; inconclusive means small, poorly fitted or top-dose-only effect, or another doubt; inactive means no such curve, though single readings can be large; an effect the other way counts as inactive or inconclusive.

SMILES	IP6K1 inh	SNCA expr inhib	KDM5B inh	HEK293 viab
CCc1c(C(=O)Nc2ccc(F)cc2C)cnn1-c1ccc(OC)nn1	.	.	i	.
CC1(CCCCN2CCOCC2)COc2ccc(C(=O)Nc3cccc(Cl)c3)cc2N1 (stereo not given)	4	22%	?	8%
Cc1cccc(NC(=O)Cc2csc(COc3cccc(C)c3)n2)c1	-22	16%	i	4%
O=C(NCc1ccc(F)cc1)c1cc(-c2cccc(C(F)(F)F)c2)c2cccn2n1	-8	?	.	-23%
COc1ccc(-c2cc(C(=O)Oc3cccc(C)c3)c3ccccc3n2)cc1	-12	36%	?	0%
CCc1noc(-c2cccn3c(CNC(=O)c4ccc(F)c(F)c4)nnc23)n1	-2	-22%	4µM*	-13%
O=C(NCc1nnc2n1C(C(=O)O)CC2)c1ccccc1 (stereo not given)	-1	11%[87.6 µM]	100µM*	8%[87.6 µM]
COc1ccc(-c2ccc3c(n2)CN(Cc2ccc(F)cc2)C(=O)CO3)cc1	-3	?	22µM*	?
COc1ccc(S(=O)(=O)N2CCc3nc4cc[nH]n4c(=O)c3C2)cc1Cl	5	9%	25µM*	-4%
COc1ccc(CN2CCOc3nc(-c4cc5ccccc5o4)ncc3C2=O)cc1	-1	-1%[87.6 µM]	32µM*	-9%[87.6 µM]
Cc1ccc(-n2ncc(C(=O)NCc3cccs3)c2C2CCN(C(=O)OC(C)(C)C)CC2)cc1C	22	?	i	?
CC1(CNCc2ccccc2)COc2ccc(C(=O)NCc3cccs3)cc2N1 (stereo not given)	4	0%[87.6 µM]	32µM*	-29%[87.6 µM]
Cc1ccc(CS(=O)(=O)N[C@@H]2CN(c3ncccn3)C[C@H]2CN(C)C)cc1	4	2%	?	-4%
COc1ccc(N2CC(c3noc(-c4ccc5c(c4)OCO5)n3)CC2=O)cc1 (stereo not given)	-3	-21%	32µM*	7%
Cc1cc(NC(=O)c2cc3n(n2)CC(c2ccc(Cl)cc2)OC3)ccc1F (stereo not given)	21	23%	?	6%
O=C(CSc1nc2ccccc2s1)Nc1c(F)cccc1F	.	.	i	.
N#CCSC1=Nc2ccccc2CS1	.	.	i	.
COC(=O)CNC(=O)C1CCCN1C(=O)c1cccc(-c2cccc(OC)c2)c1 (stereo not given)	-9	21%	.	11%[12.5 µM]
Cc1cccc(NC(=O)C2CCCN2c2ncnc3ccccc23)c1C (stereo not given)	.	.	i	.
O=C(Nc1cccc(F)c1)N1CCc2c(c3ccccc3n2CC2CC2)C1	-6	8%	22µM*	?
COCCN(CC1CC1)C(=O)c1ccc2nc(-c3ccc(F)cc3)cn2c1	17	24%	25µM*	0%
COc1ccc(Cc2nc3nccc(-c4cccc(OC)c4)n3n2)cc1	-4	85%	20µM*	4%
O=C(c1cc(-c2cccc(C(F)(F)F)c2)c2cccn2n1)N1CCCC1	-5	-20%	.	-3%
O=C1Nc2ccc(-c3ccc4c(c3)OCO4)cc2C(=O)N2CCN(C(=O)COc3ccccc3)C[C@H]12	-14	4%	28µM*	-1%
Cn1ncc2c(C(=O)NCc3ccccc3Cl)cc(-c3ccccc3C(F)(F)F)nc21	-3	.	.	.
SMILES	IP6K1 inh	SNCA expr inhib	KDM5B inh	HEK293 viab
CCc1nc2c(=O)n(CC(=O)N(CC)Cc3ccccc3)nc(C)c2s1	2	-27%	i	-16%
CCOc1cccc(-c2noc(-c3nnn4c3COC(c3ccc(OC)cc3)C4)n2)c1 (stereo not given)	-14	10%	18µM*	6%
Cn1c(C(=O)NCCc2ccccn2)nc2nc(-c3ccccc3)c(Cl)cc21	-1	-17%[87.6 µM]	35µM*	-13%[87.6 µM]
OCc1ccc(-c2ccc3nnc(-c4ccccn4)n3n2)cc1	-12	6%[87.6 µM]	32µM*	7%[87.6 µM]
Cn1ncc2c(C(=O)N3CCC(c4ccccc4)CC3)cc(-c3ccc(C(F)(F)F)cc3)nc21	-3	.	.	.
O=C(Cc1c[nH]c2ccccc12)N1CCC(c2nc(CCOCC3CCCC3)no2)C1 (stereo not given)	13	20µM*	i	-9%[12.5 µM]
CN(C)c1nc(N)nc(COc2ccc3ccccc3c2Br)n1	.	.	i	.
c1cc(-c2cnn3cc(-c4ccc(N5CCNCC5)cc4)cnc23)c2cccnc2c1	23	.	.	24µM*
Cn1cc(C(=O)NC2CCN(Cc3ccccc3)CC2)c2ccccc21	.	.	i	.
O=C(Cc1c[nH]c2ncc(-c3ccccc3Oc3ccccc3)cc12)N1CCOCC1	-19	?	?	-17%[87.6 µM]
Cc1cccc(CNC(=O)c2cc3c(N(C)Cc4ccccc4)nc(C)cn3n2)c1	-9	-14%	25µM*	0%
CN(C)c1cccc(-c2cnc(Nc3ccncc3)c3c2CCO3)c1	-15	8%[87.6 µM]	28µM*	?
CC(=O)Nc1cccc(C(=O)NCc2nnc3ccc(-c4ccc(C)cc4)nn23)c1	8	7%	?	-10%
COc1ccc(-c2[nH]nc3ncc(-c4cccnc4)nc23)cc1F	-2	2.8µM*	i	?
COc1cccc(-c2cc3c(=O)n(CC(O)c4ccccc4)ccn3n2)c1 (stereo not given)	0	44%	28µM*	-14%
Cn1ncc2c(C(=O)NCC(F)(F)F)cc(-c3ccccc3C(F)(F)F)nc21	0	.	.	.
COc1ccc(OCC2(C)COc3ccc(C(=O)NCC4CCOCC4)cc3N2)cc1 (stereo not given)	-2	-4%[87.6 µM]	32µM*	6%[87.6 µM]
COC(=O)[C@@H]1Cc2c([nH]c3ccccc23)[C@H]2C[C@@H](NC(C)C)C[C@@H](c3ccc(C)cc3)N21	0	-25%[87.6 µM]	28µM*	-26%[87.6 µM]
COc1ccc(C(=O)N2CCCC3(C2)Nc2cccnc2NC3=NCc2ccccc2)cn1 (stereo not given)	14	-4%	?	-11%
CCc1cccc(C)c1Nc1c(-c2cccc(O)c2)nc2cnccn12	11	39%	?	?
COc1ccc2c(c1)OCC(CNC(=O)c1ccc(C(C)C)n(C)c1=O)C2 (stereo not given)	3	-1%	?	-3%
C[S+](=O)([O-])NCCn1ccc2cc(OC3CCN(C(=O)C4CCCC4)CC3)cnc21	6	6%[87.6 µM]	35µM*	-3%[87.6 µM]
COc1cccc(NC(=O)c2ccc3c(c2)NC(C)(CNc2ccccc2)CO3)c1 (stereo not given)	23	?	13µM*	?
CC(=O)Nc1ccc(CN2CCC[C@H]2c2nc(-c3ccc(N4CCC(C(N)=O)CC4)nc3)no2)cc1	1	-10%	?	7%
CN1CC2(CCCN(CC3CC3)C2)c2cc(C(=O)NCCc3ccccn3)ccc21 (stereo not given)	2	2%[87.6 µM]	40µM*	3%[87.6 µM]
COc1ccc(Cl)cc1-c1ccc2c(c1)C(=O)N1CCN(C(=O)CN)C[C@H]1C(=O)N2	26	-8%[87.6 µM]	35µM*	-4%[87.6 µM]
